Inconclusive results are not listed. Where a call stands in place of a potency, no number is given. A number with no mark means an inactive call. The source made the active and inactive calls. Calls follow the shape of the full dose curve.
Assay: qHTS assay to identify small molecule antagonists of the sonic hedgehog signaling (Shh) pathway (AID 1259369); also: nearly all actives have a fitted effect of over 45% in size
Details: NIH/3T3 Gli1-Luc reporter, Shh antagonist, luminescence 24 h; series mostly up to 92.4 µM
Source text: U.S. Tox21 Program National Center for Advancing Translational Sciences [NCATS] NIH Chemical Genomics Center [NCGC] U.S. Environmental Protection Agency [EPA] National Institutes of Environmental Health Sciences [NIEHS] National Toxicology Program [NTP] U.S. Food and Drug Administration [FDA] Tox21 Assay Overview: The sonic hedgehog (Shh) pathway is essential for normal embryonic development. Dysregulation of the Shh pathway can cause severe developmental defects in organs. Therefore chemicals that interfere with the pathway are potential developmental toxicants. A cell line designated 3T3Gli1-Luc (DMB/OARSA/CFSAN/FDA, Laurel, MD), a NIH/3T3 derived clone containing stably integrated Gli1-Luc reporter is used to detect chemical interference of the Shh pathway, by changes in the expression of the firefly Luc gene under the control of the Gli1 transcriptional response element. This cell line was used to screen Tox21 libraries for identifying and prioritizing the potential developmental toxicants that interfere Shh pathway. Conditioned medium-stimulated mode was used to screen for chemicals inhibiting Shh signaling.
Tox21 Assay Protocol Summary: 3T3 Gli1-Luc cells were dispensed at 2,000 per well in 5uL of culture medium into white solid bottom 1536-well plates (Greiner Bio-One, Monroe, NC) using a Multidrop Combi (Thermo Scientific, Waltham, MA) dispenser. The assay plates were incubated at 37 C and 5% CO2 for 4hr, and then 23nL of compounds dissolved in DMSO and positive control were transferred using a Pintool station (Wako, San Diego, CA). The compound transfer was followed by the addition of 1ul conditioned medium or assay buffer using two separate tips of Flying Reagent Dispenser (FRD, Aurora Discovery, San Diego, CA). The assay plates were incubated at 37C and 5% CO2 for 24hr. For luciferase read, 4uL of Amplite Luciferase reporter gene assay reagent (AAT Bioquest, Inc. Sunnyvale, CA) was added to each well of the assay plates using FRD and incubated at room temperature for 30min. The luminescence signal was measured using a ViewLux plate reader (Perkin Elmer, Shelton, CT).
With `CCOc1c(N2CCOCC2)cnn(C)c1=O` the Potency was “inactive”. With `CC(CC=O)CC(C)(C)C` (stereo not given) the Potency was “inactive”. `C[N+]1(CC2COC(c3ccccc3)(c3ccccc3)O2)CCCCC1` (stereo not given) showed an activity change, negative = inhibition of -10.9% [at 19 µM]. In the case of `CC(=O)c1cnccn1`, the Potency is reported as “inactive”. With `CCCCCCCCCC[N+](C)(C)[O-]` the Potency was “inactive”. In the case of `CC1=CCC(O)(C(C)C)CC1` (stereo not given), the Potency is reported as “inactive”. With `O=C1c2ccccc2C(=O)c2cc(O)ccc21` the Potency was “inactive”. In the case of `Clc1cc(Cl)c(Cl)nc1Cl`, the Potency is reported as “inactive”. In the case of `c1ccc2sc(SN3CCOCC3)nc2c1`, the Potency is reported as “inactive”. For `CC(C)(C#N)Nc1nc(Cl)nc(NC2CC2)n1`, the Potency was 243 nM (active). Work on `Cc1cc(C)c(N=Nc2c(O)c(S(=O)(=O)O)cc3cc(S(=O)(=O)O)ccc23)cc1C` yielded an activity change, negative = inhibition of 9.78% [at 8.39 µM]. With `Cc1ncc(COP(=O)(O)O)c(C=O)c1O` the Potency was “inactive”. In the case of `CC(C)[C@H]1CC[C@@H](C)CC1=O`, the Potency is reported as “inactive”. With `Cc1ccc(-c2ccccc2C#N)cc1` the Potency was “inactive”. In the case of `Cc1ncc([C@@H](CCCCCCc2ccc3c(n2)NCCC3)CC(=O)O)cn1`, the Potency is reported as “inactive”. For `COc1cc(C(=O)OC(COCCC(C)C)CN2CCOCC2)cc(OC)c1OC` (stereo not given), the Potency was “inactive”. In the case of `CCCCCCCC1CCCC1=O` (stereo not given), the Potency is reported as “inactive”. In the case of `CC(C)C(=O)OC(=O)C(C)C`, the Potency is reported as “inactive”. With `NC(N)=NCCN1CCCCCCC1` the activity change, negative = inhibition was 18.5% [at 0.349 µM]. In the case of `Cc1ccccc1N=C(N)N=C(N)N`, the Potency is reported as “inactive”. With `CC(=O)OCC(=O)[C@@]1(O)[C@H](C)C[C@H]2[C@@H]3CCC4=CC(=O)C=C[C@]4(C)[C@@]3(F)[C@@H](O)C[C@@]21C` the Potency was “inactive”. In the case of `C=C(C)C(=O)OCC(O)CO` (stereo not given), the Potency is reported as “inactive”. For `Cc1ccc(C(=O)Nc2ccc(S(=O)(=O)O)c3cc(S(=O)(=O)O)cc(S(=O)(=O)O)c23)cc1NC(=O)c1cccc(NC(=O)Nc2cccc(C(=O)Nc3cc(C(=O)Nc4ccc(S(=O)(=O)O)c5cc(S(=O)(=O)O)cc(S(=O)(=O)O)c45)ccc3C)c2)c1`, the Potency was “inactive”. In the case of `OCCc1ccccn1`, the Potency is reported as “inactive”. For `CCCCCCCCN1CCCC1=O`, the Potency was “inactive”. In the case of `CCCCCCCCCCCCSC`, the Potency is reported as “inactive”. For `CCCC[N+](C)(CCCC)CCCC`, the Potency was “inactive”. With `Cc1nc(C2CCCCC2)c(-c2ccc(S(N)(=O)=O)c(F)c2)o1` the Potency was “inactive”. In the case of `c1ccc(CCc2ccccc2)cc1`, the Potency is reported as “inactive”. For `CCO[Si](OCC)(OCC)c1ccccc1`, the Potency was “inactive”. For `CC[N+](CC)(CC)CCOc1cccc(OCC[N+](CC)(CC)CC)c1OCC[N+](CC)(CC)CC`, the Potency was “inactive”. For `CC(C)(C)OC(=O)c1cccc(N)c1`, the Potency was “inactive”. In the case of `COc1ccc2cc1Oc1cc3c(cc1OC)CC[N+](C)(C)[C@H]3Cc1ccc(cc1)Oc1c(OC)c(OC)cc3c1[C@@H](C2)[N+](C)(C)CC3`, the Potency is reported as “inactive”. With `N[C@H](C(=O)O)[C@@H](O)c1ccc(O)c(O)c1` the Potency was “inactive”. In the case of `C[C@@H]1CCC[C@H](C)N1`, the Potency is reported as “inactive”. With `C=CCCC(=O)O` the Potency was “inactive”. With `Nc1ccncc1N` the Potency was “inactive”. For `COc1cc(-c2ccc(=O)[nH]n2)ccc1OC(F)F`, the Potency was “inactive”. For `C=CCOCC(O)CO` (stereo not given), the Potency was “inactive”. With `O=C(CO)[C@@H](O)[C@H](O)[C@@H](O)CO` the Potency was “inactive”.

Reference: PubChem BioAssay (Tox21)
Potency is read from the fitted curve at half-maximal effect.
